Source: PubChem BioAssay (NCATS)
Inconclusive results are not listed. Unmarked numbers belong to inactive results. Activity calls are given as the source filed them. Calls come from the whole dose curve; as a rule, active = well fitted inhibition curve with a large enough effect; inconclusive = small, poorly fitted or top-dose-only effect; inactive = no such curve, though single readings can be large or run the other way.

Test: BET inhibitor-based combinations targeting novel dependencies in MECOM-rearranged (r) AML: HNT-34 cell line (AID 2202234); note: nearly all actives have a fitted effect of over 35% in size;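 for viability (% of control): plate controls were vehicle wells for no effect and cell-free wells for full effect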
Conditions: HNT-34 AML viability, CellTiter-Glo luminescence, 48 h; series mostly up to 46 µM; viability (% of control): at the top concentration
Outline: (§1)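 Normalized to DMSO and empty-well controls, the luminescence data from CellTiter-Glo after 48 hr drug exposure were fitted across 11 concentrations. Reported metrics are area under the dose-response curve and its Z-transformed form.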
Potency is the fitted concentration of half-maximal effect.

Compound	Potency	viability (% of control) [%]
COc1cc(N2CCC(N3CCN(C)CC3)CC2)ccc1Nc1ncc(Cl)c(Nc2ccccc2S(=O)(=O)C(C)C)n1	16600 nM (active)	–
CC(=O)N(O)CCCCCNC(=O)CCC(=O)N(O)CCCCCNC(=O)CCC(=O)N(O)CCCCCN	9340 nM (active)	–
CC(C)[C@H](C(=O)Nc1ccc(C(=O)NO)cc1)c1ccccc1	833 nM (active)	–
O=C(NCC1CCCCN1)c1cc(OCC(F)(F)F)ccc1OCC(F)(F)F (configuration not stated)	–	106
Clc1ccccc1CN1CCc2sccc2C1	–	107
O=C(CCCCCCC(=O)Nc1ccc([C@H]2O[C@@H](CSc3nc(-c4ccccc4)c(-c4ccccc4)o3)C[C@@H](c3ccc(CO)cc3)O2)cc1)NO	6050 nM (active)	–
Cc1cc2c(C(C)C)c(O)c(O)c(C=O)c2c(O)c1-c1c(C)cc2c(C(C)C)c(O)c(O)c(C=O)c2c1O	9340 nM (active)	–
CC(C)n1nc(-c2cc3cc(O)ccc3[nH]2)c2c(N)ncnc21	372 nM (active)	–
Cc1nc(N)sc1-c1ccnc(Nc2ccc(N3CCOCC3)cc2)n1	2350 nM (active)	–
Cc1coc2c1C(=O)C(=O)c1c-2ccc2c1CCCC2(C)C	18600 nM (active)	–
CCCOc1ccc2nc(NC(=O)OC)[nH]c2c1	235 nM (active)	–

Test: BET inhibitor-based combinations targeting novel dependencies in MECOM-rearranged (r) AML: UCSD-AML1 cell line (AID 2202235); note: nearly all actives have a fitted effect of over 40% in size;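 for viability (% of control): plate controls were DMSO vehicle wells for no effect and blank wells for full effect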
Conditions: UCSD-AML1 AML cells viability, CellTiter-Glo, 48 h; series mostly up to 46 µM; viability (% of control): at the top concentration
Outline: as §1

Compound	Potency	viability (% of control) [%]
COc1cc(N2CCC(N3CCN(C)CC3)CC2)ccc1Nc1ncc(Cl)c(Nc2ccccc2S(=O)(=O)C(C)C)n1	2950 nM (active)	–
CC(C)[C@H](C(=O)Nc1ccc(C(=O)NO)cc1)c1ccccc1	833 nM (active)	–
Clc1ccccc1CN1CCc2sccc2C1	–	117
COc1ccc(-c2cc3nccn3c(Nc3ncccc3C(N)=O)n2)cc1OC	6610 nM (active)	–
Cc1c(-c2ccc(O)cc2)n(Cc2ccc(OCCN3CCCCCC3)cc2)c2ccc(O)cc12	–	108
Cc1cc2c(C(C)C)c(O)c(O)c(C=O)c2c(O)c1-c1c(C)cc2c(C(C)C)c(O)c(O)c(C=O)c2c1O	9340 nM (active)	–
CC(C)n1nc(-c2cc3cc(O)ccc3[nH]2)c2c(N)ncnc21	332 nM (active)	–
Cc1nc(N)sc1-c1ccnc(Nc2ccc(N3CCOCC3)cc2)n1	833 nM (active)	–
COc1cc(N2CCC(O)CC2)ccc1Nc1cc(Nc2ccccc2S(=O)(=O)C(C)C)c2cc[nH]c2n1	26300 nM (active)	–
Cc1coc2c1C(=O)C(=O)c1c-2ccc2c1CCCC2(C)C	–	119
CCCOc1ccc2nc(NC(=O)OC)[nH]c2c1	263 nM (active)	–
